p53 reactivation: re-activators of mutant p53 | H1299 p53-A138V BP100-luciferase reporter, luminescence, 24 h | Potency, µM (top dose mostly 92.2 µM), for inactives: top-dose activity change, positive = activation, usual class: activators | 0.063% of 320,000 active | AID 504706; also: % of control where 0% means no effect; nearly all actives have a fitted effect of over 45% in size
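p53-null H1299 cells stably carrying temperature-sensitive p53-A138V and a BP100-luciferase reporter were pinned with compounds (4-point, 1:5 series) and held 24 hrs at 37 deg C. Luminescence was read 10 min after detection reagent.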
FLuc counter: counter-screen for miR-21 project: firefly luciferase inhibitors or activators | purified FLuc, Km substrates, luminescence inhibition | 6.9% of 360,000 active | Potency, µM (highest dose often 57.5 µM), for the others: at the highest dose activity change, negative = inhibition, hits mostly inhibitors | P08659;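 also: plate controls were vehicle for no effect and reference inhibitor for full effect; nearly all actives have a fitted effect of over 55% in size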
Target sequence (P08659 whole entry, looked up): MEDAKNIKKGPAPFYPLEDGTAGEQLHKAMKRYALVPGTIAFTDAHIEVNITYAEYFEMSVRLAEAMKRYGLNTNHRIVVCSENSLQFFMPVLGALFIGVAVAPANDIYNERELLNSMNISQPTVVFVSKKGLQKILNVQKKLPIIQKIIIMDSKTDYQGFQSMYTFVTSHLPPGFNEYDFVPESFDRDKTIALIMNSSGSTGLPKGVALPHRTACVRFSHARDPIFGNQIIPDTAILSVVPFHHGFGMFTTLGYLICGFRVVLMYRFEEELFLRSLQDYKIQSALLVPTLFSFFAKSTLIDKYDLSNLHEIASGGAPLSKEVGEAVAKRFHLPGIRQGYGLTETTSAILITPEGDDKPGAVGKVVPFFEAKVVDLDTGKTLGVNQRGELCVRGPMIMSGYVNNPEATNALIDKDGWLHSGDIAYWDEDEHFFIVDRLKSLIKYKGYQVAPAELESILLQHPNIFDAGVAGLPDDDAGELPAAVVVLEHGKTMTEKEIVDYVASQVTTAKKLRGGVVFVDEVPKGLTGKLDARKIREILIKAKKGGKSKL
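Biochemical qHTS of compounds, final roughly 60 µM downward over six points, against 10 nM purified firefly luciferase using Km concentrations of substrates (10 uM D-luciferin, 10 uM ATP) in Tris acetate pH 7.5 buffer; luminescence output.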
Rab9 promoter act: activators of Rab9 promoter | Huh7 Rab9 promoter-luciferase reporter, luminescence, 24 h | Potency, µM (series often up to 9.22 µM), without a hit: at the top dose activation, negative = inhibition, most hits filed as activators | 2.8% of 320,000 active | AID 485297; also: % of control where 0% means no effect; nearly all actives have a fitted effect of over 60% in size
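Luminescence read-out: Huh7 cells stably expressing Rab9-luciferase, treated 24 h with compound at 37 °C, then lysed with luciferase reagent for 10 min at ambient before reading.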
ELG1 genotox: genotoxicity induction in ELG1-luciferase HEK293T cells. HEK293T ELG1-luciferase reporter, luminescence, 16 h. Potency, µM (doses to about 46 µM), without a hit: at the top dose activity change, positive = activation, usual class: activators. 1.3% of 330,000 active; also: % of control where 0% means no effect; nearly all actives have a fitted effect of over 60% in size
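HEK293T cells expressing luciferase-tagged ELG1 were exposed to compound or DMSO vehicle for 16 hr at 37 °C and 5% CO2. Luciferase activity was then measured with ONE-Glo after 30 min at room temperature.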
NPC1 promoter act: activators of NPC1 promoter; Huh7 NPC1 promoter luciferase reporter, 24 h; Potency, µM (top dose mostly 9.22 µM), without a hit: top-dose activation, actives largely listed as activators; 2.4% of 320,000 active; AID 485313; also: % of control where 0% means no effect; nearly all actives have a fitted effect of over 60% in size
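Huh7 cells stably carrying NPC1 promoter–luciferase, plated in Opti-MEM with 10% FBS for 2 h, were exposed to compound in DMSO for 24 h at 37 °C; luciferase reagent was added for 10 min and luminescence read.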
SMN2 splice up: SMN2 splice variant enhancement; HEK293 SMN2-luciferase splicing reporter, luminescence, 30-36 h; Potency, µM (highest dose often 46.1 µM), for inactives: at the highest dose activity change, positive = activation, usual class: activators; 2.8% of 210,000 active; AID 1458; also: % of control where 0% means no effect; nearly all actives have a fitted effect of over 55% in size
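qHTS luciferase splicing reporter: luminescence rises when SMN2 exon 7 is included in transfected HEK293 cells. Compound exposure lasted 30-36 h at 37C, with 4.5 mM final sodium butyrate as control, followed by a ONE-Glo read.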
An asterisk follows results filed as active; [ ] = dose if it differs, or a comment. Most compounds without a hit are left out; they make up all but 7.3% or so of the library. Calls follow the shape of the dose curve; as a rule, active = well fitted curve in the direction sought with a large enough effect; inconclusive = small, poorly fitted or top-dose-only effect, or another doubt; inactive = no such curve, though single readings can be large; an effect the other way counts as inactive or inconclusive. Potency is read from the fitted curve at half-maximal effect.

Results for O=C(Nc1ccc2nc(-c3ccccc3)[nH]c2c1)c1ccco1 ?
p53 reactivation: 5.1%; FLuc counter: 10.7µM*; Rab9 promoter act: inconclusive; ELG1 genotox: inconclusive; NPC1 promoter act: inconclusive; SMN2 splice up: 15.8µM*

What do the screens show for `CC(C)(C)CN1CCNC(=O)C1CC(=O)NCCN1CCCc2ccccc21` (stereo not drawn)?
p53 reactivation: -4.0%; FLuc counter: -1.0%; Rab9 promoter act: 1.5%; ELG1 genotox: -0.3%; NPC1 promoter act: 3.8%

How did CCOc1ccc(NC(=O)CN2C(=O)C3(SCC(=O)N3c3ccc(F)cc3)c3ccccc32)cc1 (stereo not drawn) do in these assays?
FLuc counter: 4.8%

How did Cc1ccc(C)c(NC(=O)CSc2c(C)cnc3c2c(=O)n(C)c(=O)n3C)c1 do in these assays?
FLuc counter: -2.2%

What do the screens show for `CCc1ccc2ncc3c(-c4ccc(C)cc4)nn(CC(=O)Nc4ccc(C)cc4)c3c2c1`?
FLuc counter: 0.3%

How did COc1ccc(-c2c(C)c3cc(O)ccc3oc2=O)cc1 do in these assays?
p53 reactivation: 8.6%; FLuc counter: inconclusive; Rab9 promoter act: 0.2%; ELG1 genotox: 7.8%; NPC1 promoter act: -5.7%

Results for Cc1cccc2[nH]c(-c3ccc(NC(=O)c4ccco4)cc3)nc12 ?
p53 reactivation: inconclusive; FLuc counter: 4.78µM*; Rab9 promoter act: 1µM*; ELG1 genotox: inconclusive; NPC1 promoter act: 2.24µM*; SMN2 splice up: 14.1µM*

Results for COC(=O)/C(C#N)=C/c1c[nH]c2ccccc12 ?
p53 reactivation: 19.3%; FLuc counter: inconclusive; Rab9 promoter act: 23.1%; ELG1 genotox: inconclusive; NPC1 promoter act: 22.8%; SMN2 splice up: 2.4%

How did Cc1cc(C(=O)COc2ccc(Cl)cc2Br)c(C)n1C do in these assays?
p53 reactivation: -4.8%; FLuc counter: 21.3µM*; Rab9 promoter act: inconclusive; ELG1 genotox: 10.5%; NPC1 promoter act: 28.0%; SMN2 splice up: 7.2%

How did O=C(N/N=C/c1cccnc1)c1cc(Br)ccc1O do in these assays?
p53 reactivation: 23.4%; FLuc counter: 4.78µM*; Rab9 promoter act: 3.98µM*; ELG1 genotox: inconclusive; NPC1 promoter act: 3.16µM*

What do the screens show for `COc1ccc(NC(=O)/C(C#N)=C/c2cc(C)n(-c3ccc(F)cc3)c2C)cc1`?
FLuc counter: inconclusive; SMN2 splice up: 3.4%

How did CCc1ccccc1NC(=O)C1CCN(C2=NS(=O)(=O)C(c3ccc(C)c(C)c3)=C2C)CC1 do in these assays?
FLuc counter: -6.5%

What do the screens show for `CN(Cc1cccnc1)C(=O)c1ccc2nc(Cc3ccccc3F)oc2c1`?
p53 reactivation: inconclusive; FLuc counter: 23.9µM*; Rab9 promoter act: inconclusive; ELG1 genotox: 1.3%[9.26 µM]; NPC1 promoter act: 26.7%

How did Cc1ccc(-c2nnc(NC(=O)c3ccco3)s2)cc1 do in these assays?
p53 reactivation: inconclusive; FLuc counter: 1.51µM*; Rab9 promoter act: 2.24µM*; ELG1 genotox: 4.61µM*; NPC1 promoter act: 2.24µM*

How did CCc1nc2ccc(Cc3ccc4nc(CC)[nH]c4c3)cc2[nH]1 do in these assays?
p53 reactivation: 8.7%; FLuc counter: 12µM*; Rab9 promoter act: 9.7%; ELG1 genotox: -0.2%; NPC1 promoter act: -1.5%

What do the screens show for `O=C(O)Cn1cc(/C=C2\SC(=O)N(c3ccccc3)C2=O)c2ccccc21`?
p53 reactivation: 4.0%; FLuc counter: 12µM*; Rab9 promoter act: -0.1%; ELG1 genotox: 7.4%; NPC1 promoter act: -1.4%; SMN2 splice up: 1.2%

How did OC[C@@H](O)[C@@H](O)[C@@H](O)[C@@H](O)c1nc2ccc(Cl)cc2[nH]1 do in these assays?
SMN2 splice up: -7.9%[9.22 µM]

What do the screens show for `Cc1cc(C)c2oc(-c3cccc(NC(=O)c4cc5ccccc5o4)c3)nc2c1`?
FLuc counter: inconclusive; SMN2 splice up: -2.1%

Compound activity (PubChem)
